Screening results: PubChem, National Center for Advancing Translational Sciences (NCATS)
The list is not random: actives were taken first. Their share in the collection is about 10%.
L3MBTL1 inh: qHTS Assay for the Inhibitors of L3MBTL1 | Lethal(3)malignant brain tumor-like protein 1 (Homo sapiens), Q9Y468 | AlphaScreen L3MBTL1–H3K9me1 peptide binding | Potency, µM (titrated, usually from 57.1 µM), for the others: at the top dose activity, negative = inhibition, hits mostly inhibitors | 230,000 tested, 0.66% active; also: % is scaled to controls: 0 for no effect and ±100 for the full control effect; nearly all actives have a fitted effect of over 60% in size
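Read-out is AlphaScreen signal from streptavidin donor and nickel chelate acceptor beads (10 ug/mL final each) bridging L3MBTL1 (50 nM) and biotinylated K9-monomethylated H3(1-15) peptide (75 nM), after 30 min compound exposure at room temperature.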
BAZ2B inh: qHTS Assay for Inhibitors of BAZ2B | AID 504333, 2011 | AlphaScreen BAZ2B-H3K14Ac peptide displacement | 360,000 tested, 4.4% active | Potency, µM (highest dose often 114 µM), without a hit: at the highest dose activity change, negative = inhibition, usual class: inhibitors; also: % is scaled to controls: 0 for no effect and ±100 for the full control effect; nearly all actives have a fitted effect of over 60% in size
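Complex of BAZ2B and biotin-H3K14Ac (50 nM apiece) forms over 30 min at RT, then faces library compounds up to 110 uM for another 30 min; AlphaScreen beads added, 20 min dark incubation, luminescence read.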
HP1b chromo inh: HTS for Inhibitors of HP1-beta Chromodomain Interactions with Methylated Histone Tails | Chromobox protein homolog 1 (Homo sapiens), P83916 | AlphaScreen HP1-beta / biotin-H3K9me3 peptide binding | Potency, µM (series often up to 114 µM), for the others: at the top dose activity change, negative = inhibition, most hits filed as inhibitors | 390,000 tested, 0.56% active | AID 540317, 2011; also: nearly all actives have a fitted effect of over 70% in size
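HP1-beta protein (50 nM final) preincubated 30 min at room temperature with biotinylated H3(1-18)K9me3 peptide (50 nM) in PBS pH 7.4, 0.01% Tween-20, then compound added for 30 min. AlphaScreen streptavidin donor/nickel chelate acceptor beads (10 ug/mL final), 30 min dark, luminescence read.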
GLS inh: qHTS for Inhibitors of Glutaminase (GLS) | Glutaminase kidney isoform, mitochondrial (Homo sapiens), O94925 | GLS enzymatic activity, qHTS titration | Potency, µM (top dose mostly 45.5 µM), inactives show top-dose activity change, negative = inhibition, most hits filed as inhibitors | 410,000 tested, 0.21% active; also: % is scaled to controls: 0 for no effect and ±100 for the full control effect
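Enzyme dispensed in phosphate buffer (45 mM, pH 8.2, 0.02% Tween-20), compounds pinned in, then 1 mM L-glutamine solution and the glutamate oxidase–HRP–Amplex Red mix added; fluorescence read immediately and again after 30 min at room temperature.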
G9a block: qHTS Assay for Inhibitors of Histone Lysine Methyltransferase G9a | Histone-lysine N-methyltransferase EHMT2 (Homo sapiens), Q96KQ7 | G9a H3K9 monomethylation, AlphaScreen, 2 h | Potency, µM (titrated, usually from 102 µM), inactives show top-dose activity, negative = inhibition, usual class: inhibitors | 350,000 tested, 8.8% active | AID 504332, 2011; also: % is scaled to controls: 0 for no effect and ±100 for the full control effect; nearly all actives have a fitted effect of over 75% in size
Target sequence (Q96KQ7 913-1193 limits assumed): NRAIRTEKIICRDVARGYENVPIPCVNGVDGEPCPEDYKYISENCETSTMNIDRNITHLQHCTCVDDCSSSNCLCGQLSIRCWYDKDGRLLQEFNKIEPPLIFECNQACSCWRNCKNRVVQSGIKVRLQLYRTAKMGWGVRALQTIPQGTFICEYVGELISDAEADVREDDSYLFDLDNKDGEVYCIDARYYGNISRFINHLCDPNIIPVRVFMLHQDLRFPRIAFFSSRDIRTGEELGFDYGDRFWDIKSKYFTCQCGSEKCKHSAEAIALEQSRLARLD
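Readings reflect AlphaScreen signal from monomethyl-H3K9 antibody detection. HMT at 20 nM; substrate b-H3K9 500 nM; cofactor SAM 20 uM; 2 h RT reaction; compounds tested as titrations in qHTS with 15 min preincubation.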
JMJD2A Tudor inh: qHTS Assay for Inhibitors of JMJD2A-Tudor Domain; AlphaScreen JMJD2A-Tudor / H3K4me3 peptide binding; Potency, µM (doses to about 114 µM), without a hit: at the highest dose activity change, negative = inhibition, usual class: inhibitors; 390,000 tested, 4.4% active; AID 504339, 2011; also: % is scaled to controls: 0 for no effect and ±100 for the full control effect; nearly all actives have a fitted effect of over 50% in size
* hit, by the source's call; ? = inconclusive; · = not tested or not shown; [ ] = dose if it differs, or a comment. Calls follow the shape of the dose curve; as a rule, active = well fitted curve in the direction sought with a large enough effect; inconclusive = small, poorly fitted or top-dose-only effect, or another doubt; inactive = no such curve, though single readings can be large; an effect the other way counts as inactive or inconclusive. Potency is read from the fitted curve at half-maximal effect.

SMILES	L3MBTL1 inh	BAZ2B inh	HP1b chromo inh	GLS inh	G9a block	JMJD2A Tudor inh
Cc1nc(S(=O)(=O)N2CCN(C3c4ccccc4-c4ccccc43)CC2)cn1C	-9%	?	20%	13%	·	-25%
Cc1ccc(N2C(=O)C(CC(=O)Nc3ccc(F)cc3)N(Cc3ccc4c(c3)OCO4)C2=O)cc1 (stereo unspecified)	·	-2%	29%	0%	-2%[59 µM]	-15%
Cc1cc(C)cc(NC(=S)NCC2CCN(C(C)c3ccccc3)C2)c1 (stereo unspecified)	·	-17%	20%	13%	-45%	-20%
O=C(NC(=S)NN1CCCCC1c1cccnc1)c1ccc(Br)cc1 (stereo unspecified)	-10%	0%	12%	-15%	45µM*	-15%
CC(C)(C)OC(=O)NCC12C=CC(O1)C1C(=O)N(Cc3ccccc3)C(=O)C12 (stereo unspecified)	0%	0%	35%	0%	10µM*	-8%
CCNC(=S)N/N=C/c1cc(C)n(-c2ccc(Cl)cc2)c1C	-1%	28µM*	?	-12%	?	50µM*
Nc1c(-c2ccccc2)cc[nH]c1=O	·	·	·	·	·	8.9µM*
CC(C)Cc1nnc(NC(=O)CN2C(=O)NC3(CC(C)CC(C)(C)C3)C2=O)s1 (stereo unspecified)	7%	2%	24%	3%	45µM*	-11%
COc1cc(C(=O)OCC(=O)Nc2ccc(N3CCOCC3)cc2)ccc1OCC(C)C	6%	1%	24%	4%	6.3µM*	13%
CCOc1ccc(C(=O)NCC(C)NC(=O)c2ccc(OCC)cc2)cc1 (stereo unspecified)	5%	?	12%	-2%	·	?
CCN(CC)c1ccc(CNc2ccc(Br)cn2)cc1	-10%	22µM*	-22%	15%	?	?
O=C1c2ccccc2-c2c1cccc2C(=O)N(CCO)CCO	·	3%	20%	2%	17%[59 µM]	-24%
Cc1nn(CCC(=O)NCc2ccc(Cl)cc2)c(=O)c2nn(-c3ccccc3)c(C)c12	·	-6%	14%	-15%	-27%[59 µM]	-4%
CNc1nc(C23CC4CC(CC(C4)C2)C3)cs1	·	-3%	-5%	-7%	32µM*	-20%
FC(F)(F)c1cccc(Cn2c3[n+](c4ccc(C(F)(F)F)cc42)CCCCC3)c1	·	-22%	18%	9%	22µM*	-16%
O=C1C(=O)N(Cc2cccnc2)C(c2cccc([N+](=O)[O-])c2)/C1=C(\O)c1ccc2c(c1)OCCO2 (stereo unspecified)	·	-23%	43%	4%	?	56µM*
O=C(CN1CCCCC1)N/N=C/c1cccc(C(F)(F)F)c1	·	·	2%	8%	·	-18%
